Assay in all cases: NCI-60 one-dose screen, 48 h (100 = growth as untreated, 0 = no growth, -100 = all killed)
Details in all cases: 10 µM unless noted

In assay [1] the test system is T-47D breast.
Assay [2] relates to BT-549 breast.
For assay [3], the system named is MDA-MB-435 melanoma.
Assay [4] has as its system SW-620 colon.
In assay [5] the test system is MCF7 breast.
Assay [6] concerns HCT-116 colon.
The test system of assay [7] is HCC-2998 colon.
For assay [8], the system named is KM12 colon.

The values that follow come from PubChem BioAssay (NCI).

About 83,000 compounds went through this panel and 20% of them were active in at least one assay; those are over-represented in the sample as a whole.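 A percent growth of 40 corresponds to 60% growth inhibition; 0 means no net growth; -100 means all cells died. Active threshold: below 10.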 A number with no mark means an inactive call. Active and inactive are the calls of the source.

Consider `Cn1cc(-c2nn3cc(-c4ccncc4)nc3s2)c2cc(F)ccc21`, for which the growth in assay [1] is 41.4%; in assay [2] it was 64.6%; in assay [3] it was 83.2%; in assay [4] it was 68.9%; in assay [5] it was 18.2%; in assay [6] it was 45.7%. Also, the results for the growth in assay [7] and in assay [8] were 91.4% and 81.8%, respectively.
For `C#CCOc1ccc(-c2csc(NC(=O)C=C)n2)cc1NS(=O)(=O)c1cccc2c(N(C)C)cccc12`, the growth in assay [1] is 60.7%; in assay [2] it was 58.6%; in assay [3], 14.7%; in assay [4], 10.3%; in assay [5], 4.46% (active); in assay [6], -72.2% (active). The growth was 78.4% in assay [7] and 63.1% in assay [8].
In the case of `O=C(CCCCCCNC(=O)C(O)(O)C(F)(F)F)Nc1ncc(-c2ccc(Br)cc2)s1`, the growth in assay [1] is 3.85% (active); in assay [2] it was -20.5% (active); in assay [3], 6.58% (active); in assay [4], -16.2% (active); in assay [5], 6.6% (active); in assay [6], -26.3% (active). The growth in assay [7] is -54.6% (active); in assay [8], -67% (active).
Consider `CC1=C(C)C(=O)C(Nc2cccc(C(F)(F)F)c2)=C(Br)C1=O`, for which the growth is 17.6% in assay [1]; 110% in assay [2]; 103% in assay [3]; 48.7% in assay [4]; 52.3% in assay [5]; 20% in assay [6]. In addition, the growth in assay [7] was 108%; in assay [8], 90.7%.
Take `CCc1cc2c(cc1Cl)nc1c(=O)[nH]c(=O)nc-1n2CCOCC(C)C`: the growth in assay [1] is 75.2%; in assay [2] it was 94%; in assay [3], 3.04% (active); in assay [4] it was 70.2%; in assay [5] it was 39.5%; in assay [6], 37.9%. The growth in assay [7] is 80.3%; in assay [8], 74.3%.
On to `COc1ccc2c(c1)C=CC1(O2)Oc2ccc(OC)cc2C=C1C` (configuration not stated), for which the growth in assay [1] was 45%; in assay [2] it was 26.5%; in assay [3], -35.3% (active); in assay [4], 29.8%; in assay [5], 12.1%; in assay [6] it was 12.4%. The growth in assay [7] was 24.1%; in assay [8] it was 27.9%.
With `O=C(/C=C/C=C/c1csc(Br)n1)NO`, the growth in assay [1] was 103%; in assay [2], 98.4%; in assay [3], 92.6%; in assay [4] it was 103%; in assay [5] it was 84.2%; in assay [6] it was 95.8%. Besides, the growth was 107% in assay [7] and 93.4% in assay [8].
For the compound `N#C/C(=C\c1ccc(-c2ccc(Cl)cc2)o1)C(=O)Nc1ncc(Cc2ccc(Br)cc2)s1`, the growth in assay [1] is 18.7%; in assay [2] it was 24.7%; in assay [3], 11.3%; in assay [4] it was -40% (active); in assay [5], 30.5%; in assay [6], -33% (active). For the same compound, the values for the growth in assay [7] and in assay [8] were 62.4% and 9.51% (active), respectively.
In the case of `COc1ccc([C@H]2C(=O)N(c3cc(OC)c(OC)c(OC)c3)[C@@H]2c2ccc(OC)c(O)c2)cc1`, the growth is 90.5% in assay [1]; -28.2% (active) in assay [2]; -6.94% (active) in assay [3]; 23.3% in assay [4]; 14% in assay [5]; 6.05% (active) in assay [6]. Also, the growth in assay [7] is 13.3%; in assay [8] it was 12.4%.
For the compound `NCCNC(=O)c1cccc(COc2ccccc2NC(=O)c2cc(Cl)c(Cl)[nH]2)c1`, the growth in assay [1] is 89.2%; in assay [2], 105%; in assay [3], 101%; in assay [4], 111%; in assay [5], 77.7%; in assay [6], 86.1%. The values for the growth in assay [7] and in assay [8] were 106% and 101%, respectively.
`O=C1Nc2ccc(F)cc2/C1=C\C(=O)c1ccc(NS(=O)(=O)c2ccccc2)cc1`: the growth was 96.7% in assay [1]; 111% in assay [2]; 92.5% in assay [3]; 43.1% in assay [4]; 22.5% in assay [5]; 56.9% in assay [6]. For the same compound, the growth is 116% in assay [7] and 102% in assay [8].
For `CCOC(=O)C1=C(C)NC(C)=C(C(=O)OC(C)C)C1c1cccc(C#N)c1` (configuration not stated), the growth in assay [1] is 95.1%; in assay [2], 126%; in assay [3], 104%; in assay [4] it was 99.2%; in assay [5], 94.5%; in assay [6], 94%. Also, the growth is 104% in assay [7] and 98% in assay [8].
For `O=C(O)c1ccc(-n2c(=O)n(-c3cccc(C(F)(F)F)c3)c(=O)c3cc(-c4ccc(F)cc4F)ccc32)cc1`, the growth was -5.81% (active) in assay [1]; -3.47% (active) in assay [2]; 5.93% (active) in assay [3]; 15.5% in assay [4]; 1.46% (active) in assay [5]; 4.2% (active) in assay [6]. Further, the growth was 13.4% in assay [7] and 4.47% (active) in assay [8].
Turning to `NS(=O)(=O)c1nnc(/N=C/c2c(O)[nH]c3ccccc23)s1`, the growth is 85.2% in assay [1]; 98.8% in assay [2]; 103% in assay [3]; 106% in assay [4]; 87.6% in assay [5]; 94.5% in assay [6]. The growth in assay [7] was 107%; in assay [8], 95.4%.
